From the supplement of paper PMC10849652
Targets with a hit are over-represented here; the source holds about 7,900 in all. About 0.6% of all pairs of compound and target were hits.

How the values were obtained:
Assay in all cases: log2 fold change, soluble protein after heating vs DMSO (PISA); higher = thermal stabilisation; K562 cells, 10 uM, 30 min; active = over 0.2 and 3.5 SD of the protein, either way, in both replicates (recomputed)
[1] = compound: CC[C@@H]1C(=O)N(C)c2cnc(Nc3ccc(C(=O)NC4CCN(C)CC4)cc3OC)nc2N1C1CCCC1
How it was run: (§1)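 K562 cells at 2×10^6 cells/mL were treated with 10 μM compound for 30 min. Aliquots were heated for 3 min across 48°C-58°C, pooled, and extracted in PBS with 0.5% NP-40 at 4°C; soluble protein was the supernatant after 21,000xg for 90 min. Soluble protein was quantified by TMTpro 16plex LC-MS/MS with channel sums equalised, and reported as log2 fold change in thermal stability against DMSO controls, with values from duplicates.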

volasertib = compound: CC[C@@H]1C(=O)N(C)c2cnc(Nc3ccc(C(=O)N[C@H]4CC[C@H](N5CCN(CC6CC6)CC5)CC4)cc3OC)nc2N1C(C)C [volasertib]
How it was run: as §1

[2] = compound: CC[C@H](C)N1C=C(C2=C(C=C(C=C21)C3=CN=C(C=C3)N4CCNCC4)C(=O)NCC5=C(C=C(NC5=O)C)C)C
How it was run: as §1

epoxomicin = compound: CC[C@H](C)[C@@H](C(=O)N[C@@H]([C@@H](C)O)C(=O)N[C@@H](CC(C)C)C(=O)[C@]1(CO1)C)NC(=O)[C@H]([C@@H](C)CC)N(C)C(=O)C [epoxomicin]
How it was run: as §1

[3] = compound: CCn1c(C(=O)N(C2CC2)C2CC2)cc2c3c(ncn3C)c(Nc3cc(C)n(C)n3)nc21
How it was run: as §1

[4] = compound: CCn1cc(-c2ccnc3[nH]c(-c4cccc(CN(C)C)c4)cc23)c(-c2ccc(NC(=O)N(C)C)cc2)n1
How it was run: as §1

[5] = compound: CN(C)CC(=O)Nc1ccc2[nH]c(=O)c3ccccc3c2c1
How it was run: as §1

rosiglitazone = compound: CN(CCOC1=CC=C(C=C1)C[C@H]2C(=O)NC(=O)S2)C3=CC=CC=N3 (racemic) [rosiglitazone]
How it was run: as §1

[6] = compound: CN1C2=C(C3=C1C(=O)N(N=C3)CC4=CC(=CC=C4)N)SC(=C2)S(=O)C
How it was run: as §1

[7] = compound: CN1CCC(CNc2ccc3ncc(-c4cccc(OC(F)(F)F)c4)n3n2)CC1
How it was run: as §1

saracatinib = compound: CN1CCN(CCOc2cc(OC3CCOCC3)c3c(Nc4c(Cl)ccc5c4OCO5)ncnc3c2)CC1 [saracatinib]
How it was run: as §1

sotrastaurin = compound: CN1CCN(c2nc(C3=C(c4c[nH]c5ccccc45)C(=O)NC3=O)c3ccccc3n2)CC1 [sotrastaurin]
How it was run: as §1

alvocidib = compound: CN1CC[C@H](c2c(O)cc(O)c3c(=O)cc(-c4ccccc4Cl)oc23)[C@H](O)C1 [alvocidib]
How it was run: as §1

Tubastatin A = compound: CN1CCc2c(c3ccccc3n2Cc2ccc(C(=O)NO)cc2)C1 [Tubastatin A]
How it was run: as §1

[8] = compound: CNC(=O)C1=CC=CC=C1NC2=NC(=NC=C2Cl)NC3=C(C=C(C=C3)N4CCOCC4)OC
How it was run: as §1

defactinib = compound: CNC(=O)c1ccc(Nc2ncc(C(F)(F)F)c(NCc3nccnc3N(C)S(C)(=O)=O)n2)cc1 [defactinib]
How it was run: as §1

rucaparib = compound: CNCc1ccc(-c2[nH]c3cc(F)cc4c3c2CCNC4=O)cc1 [rucaparib]
How it was run: as §1

[9] = compound: CNc1nc(-c2ccc3c(N)n[nH]c3c2)cc(N2C[C@@H](C(=O)NC3CCCCC3)CC[C@H]2C)n1
How it was run: as §1

encorafenib = compound: COC(=O)N[C@@H](C)CNc1nccc(-c2cn(C(C)C)nc2-c2cc(Cl)cc(NS(C)(=O)=O)c2F)n1 [encorafenib]
How it was run: as §1

[10] = compound: COC(=O)[C@H](CCSC)NC(=O)C1=C(C=C(C=C1)NC[C@H](CS)N)C2=CC=CC=C2
How it was run: as §1

Measured: log2 fold change

MYH10 isoform 3 (UniProt P35580)
Sequence of UniProt P35580 (P35580 whole entry, looked up): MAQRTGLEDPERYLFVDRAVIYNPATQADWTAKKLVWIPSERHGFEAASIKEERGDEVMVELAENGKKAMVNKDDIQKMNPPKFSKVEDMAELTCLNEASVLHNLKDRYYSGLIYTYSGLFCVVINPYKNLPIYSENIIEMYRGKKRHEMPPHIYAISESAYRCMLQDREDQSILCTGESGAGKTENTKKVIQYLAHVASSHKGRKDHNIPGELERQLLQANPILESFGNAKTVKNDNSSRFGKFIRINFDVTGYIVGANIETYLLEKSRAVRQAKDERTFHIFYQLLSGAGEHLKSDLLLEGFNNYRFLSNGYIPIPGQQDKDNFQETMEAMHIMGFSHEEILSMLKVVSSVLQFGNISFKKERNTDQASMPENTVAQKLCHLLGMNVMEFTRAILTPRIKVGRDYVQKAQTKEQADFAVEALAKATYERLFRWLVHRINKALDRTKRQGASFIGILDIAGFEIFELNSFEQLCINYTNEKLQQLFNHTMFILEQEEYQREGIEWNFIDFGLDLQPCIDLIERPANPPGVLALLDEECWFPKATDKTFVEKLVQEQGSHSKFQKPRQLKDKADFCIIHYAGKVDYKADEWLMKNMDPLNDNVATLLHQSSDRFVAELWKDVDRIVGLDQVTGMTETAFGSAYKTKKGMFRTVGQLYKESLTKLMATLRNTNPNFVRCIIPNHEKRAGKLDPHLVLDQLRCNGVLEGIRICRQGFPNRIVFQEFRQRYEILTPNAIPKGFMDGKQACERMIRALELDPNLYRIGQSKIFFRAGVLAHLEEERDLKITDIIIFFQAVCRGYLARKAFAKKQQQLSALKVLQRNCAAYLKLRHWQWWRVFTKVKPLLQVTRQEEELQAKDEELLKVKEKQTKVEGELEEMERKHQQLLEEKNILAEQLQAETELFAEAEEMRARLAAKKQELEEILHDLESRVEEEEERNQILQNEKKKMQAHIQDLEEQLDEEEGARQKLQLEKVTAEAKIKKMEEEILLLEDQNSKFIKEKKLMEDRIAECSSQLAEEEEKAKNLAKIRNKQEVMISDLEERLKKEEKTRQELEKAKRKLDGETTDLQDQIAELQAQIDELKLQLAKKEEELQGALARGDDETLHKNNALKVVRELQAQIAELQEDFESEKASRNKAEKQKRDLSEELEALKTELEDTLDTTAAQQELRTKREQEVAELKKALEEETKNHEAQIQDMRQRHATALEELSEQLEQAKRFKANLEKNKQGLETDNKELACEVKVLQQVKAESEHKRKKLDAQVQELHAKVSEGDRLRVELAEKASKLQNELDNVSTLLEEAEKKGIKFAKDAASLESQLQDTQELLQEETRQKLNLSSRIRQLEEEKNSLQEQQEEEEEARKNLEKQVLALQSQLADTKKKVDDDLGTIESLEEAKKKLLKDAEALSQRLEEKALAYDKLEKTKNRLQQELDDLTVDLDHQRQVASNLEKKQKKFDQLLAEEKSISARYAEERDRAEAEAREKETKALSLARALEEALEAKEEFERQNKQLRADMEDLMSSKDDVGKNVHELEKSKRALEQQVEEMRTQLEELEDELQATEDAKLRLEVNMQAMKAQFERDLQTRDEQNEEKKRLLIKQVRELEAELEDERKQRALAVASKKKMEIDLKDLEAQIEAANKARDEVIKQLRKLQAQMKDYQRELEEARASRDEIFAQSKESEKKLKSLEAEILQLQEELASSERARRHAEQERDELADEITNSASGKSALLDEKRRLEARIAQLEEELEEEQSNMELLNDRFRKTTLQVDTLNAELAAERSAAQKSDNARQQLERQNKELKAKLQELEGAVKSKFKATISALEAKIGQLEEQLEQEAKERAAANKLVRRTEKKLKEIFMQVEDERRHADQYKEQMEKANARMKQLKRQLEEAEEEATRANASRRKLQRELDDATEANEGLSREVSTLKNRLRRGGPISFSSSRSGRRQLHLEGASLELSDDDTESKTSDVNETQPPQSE
inactive: [1] -0.082 | [2] 0.026 | epoxomicin 0.094 | [3] -0.025 | [4] -0.036 | [5] 0.024 | rosiglitazone 0.022 | [6] -0.064 | [7] -0.077 | saracatinib 0.019 | sotrastaurin -0.058 | alvocidib -0.034 | Tubastatin A 0.002 | [8] 0.024 | defactinib -0.039 | rucaparib -0.056 | [9] -0.005 | encorafenib 0.017 | [10] -0.023
active: volasertib -0.216

ORC3 isoform 2 (UniProt Q9UBD5)
Sequence of UniProt Q9UBD5 (Q9UBD5 whole entry, looked up): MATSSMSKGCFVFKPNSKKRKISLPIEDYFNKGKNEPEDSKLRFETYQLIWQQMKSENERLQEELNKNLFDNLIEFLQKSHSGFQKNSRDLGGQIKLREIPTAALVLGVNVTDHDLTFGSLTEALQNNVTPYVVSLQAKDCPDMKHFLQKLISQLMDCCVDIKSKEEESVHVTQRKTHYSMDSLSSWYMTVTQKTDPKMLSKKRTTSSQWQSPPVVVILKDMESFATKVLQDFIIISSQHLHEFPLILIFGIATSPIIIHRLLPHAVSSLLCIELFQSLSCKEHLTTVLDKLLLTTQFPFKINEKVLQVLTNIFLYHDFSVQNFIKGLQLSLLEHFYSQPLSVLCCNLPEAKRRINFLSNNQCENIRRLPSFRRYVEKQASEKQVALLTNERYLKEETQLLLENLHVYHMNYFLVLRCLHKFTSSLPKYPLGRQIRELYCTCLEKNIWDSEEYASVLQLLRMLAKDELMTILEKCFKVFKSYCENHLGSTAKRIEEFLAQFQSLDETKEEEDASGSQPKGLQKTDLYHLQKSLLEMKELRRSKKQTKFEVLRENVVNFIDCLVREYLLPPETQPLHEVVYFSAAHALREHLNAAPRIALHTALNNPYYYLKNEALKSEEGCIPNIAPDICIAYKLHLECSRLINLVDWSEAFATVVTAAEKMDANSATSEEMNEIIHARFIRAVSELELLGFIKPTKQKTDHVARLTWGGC
inactive: [1] -0.046 | volasertib -0.396 | [2] 0.044 | epoxomicin 0.181 | [3] -0.053 | [4] -0.017 | [5] 0.067 | rosiglitazone 0.059 | [6] -0.034 | [7] -0.376 | saracatinib 0.001 | sotrastaurin 0.011 | alvocidib -0.299 | Tubastatin A 0.006 | [8] -0.078 | defactinib -0.288 | rucaparib 0 | [9] 0.014 | encorafenib 0.288 | [10] 0.06

NPEPPS (UniProt P55786)
Sequence of UniProt P55786 (P55786 whole entry, looked up): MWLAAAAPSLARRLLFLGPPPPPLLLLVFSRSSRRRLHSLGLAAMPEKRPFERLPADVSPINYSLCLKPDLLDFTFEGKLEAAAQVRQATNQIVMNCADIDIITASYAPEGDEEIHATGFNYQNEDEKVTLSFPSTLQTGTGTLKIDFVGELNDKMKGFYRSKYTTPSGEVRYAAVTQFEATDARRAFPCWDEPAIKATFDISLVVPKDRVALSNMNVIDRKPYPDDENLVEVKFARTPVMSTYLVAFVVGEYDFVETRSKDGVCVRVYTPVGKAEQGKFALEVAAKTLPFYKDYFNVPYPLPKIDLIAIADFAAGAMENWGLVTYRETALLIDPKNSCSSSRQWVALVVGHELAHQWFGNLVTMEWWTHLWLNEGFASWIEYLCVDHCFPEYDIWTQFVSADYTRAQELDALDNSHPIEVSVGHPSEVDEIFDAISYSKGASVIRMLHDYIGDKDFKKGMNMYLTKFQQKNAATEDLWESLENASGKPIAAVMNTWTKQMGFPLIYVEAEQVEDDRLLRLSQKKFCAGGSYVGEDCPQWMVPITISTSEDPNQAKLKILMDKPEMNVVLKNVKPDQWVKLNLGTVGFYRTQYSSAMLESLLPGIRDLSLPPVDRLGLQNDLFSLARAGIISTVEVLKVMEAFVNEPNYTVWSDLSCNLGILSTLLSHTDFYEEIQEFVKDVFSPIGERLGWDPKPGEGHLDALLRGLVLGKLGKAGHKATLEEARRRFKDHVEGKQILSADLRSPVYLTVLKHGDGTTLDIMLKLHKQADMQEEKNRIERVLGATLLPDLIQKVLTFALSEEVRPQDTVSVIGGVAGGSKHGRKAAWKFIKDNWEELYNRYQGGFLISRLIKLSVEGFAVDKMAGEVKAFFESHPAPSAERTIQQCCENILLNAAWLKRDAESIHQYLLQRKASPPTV
inactive: [1] -0.005 | volasertib -0.023 | [2] 0.079 | epoxomicin -0.022 | [3] 0.082 | [4] -0.102 | [5] 0.007 | rosiglitazone 0.046 | [6] -0.098 | [7] -0.141 | saracatinib -0.013 | sotrastaurin 0.108 | alvocidib -0.077 | Tubastatin A 0.012 | [8] -0.082 | defactinib -0.004 | rucaparib 0.013 | [9] 0.075 | encorafenib -0.032
active: [10] 0.231

MTHFD1 (UniProt P11586)
Sequence of UniProt P11586 (P11586 whole entry, looked up): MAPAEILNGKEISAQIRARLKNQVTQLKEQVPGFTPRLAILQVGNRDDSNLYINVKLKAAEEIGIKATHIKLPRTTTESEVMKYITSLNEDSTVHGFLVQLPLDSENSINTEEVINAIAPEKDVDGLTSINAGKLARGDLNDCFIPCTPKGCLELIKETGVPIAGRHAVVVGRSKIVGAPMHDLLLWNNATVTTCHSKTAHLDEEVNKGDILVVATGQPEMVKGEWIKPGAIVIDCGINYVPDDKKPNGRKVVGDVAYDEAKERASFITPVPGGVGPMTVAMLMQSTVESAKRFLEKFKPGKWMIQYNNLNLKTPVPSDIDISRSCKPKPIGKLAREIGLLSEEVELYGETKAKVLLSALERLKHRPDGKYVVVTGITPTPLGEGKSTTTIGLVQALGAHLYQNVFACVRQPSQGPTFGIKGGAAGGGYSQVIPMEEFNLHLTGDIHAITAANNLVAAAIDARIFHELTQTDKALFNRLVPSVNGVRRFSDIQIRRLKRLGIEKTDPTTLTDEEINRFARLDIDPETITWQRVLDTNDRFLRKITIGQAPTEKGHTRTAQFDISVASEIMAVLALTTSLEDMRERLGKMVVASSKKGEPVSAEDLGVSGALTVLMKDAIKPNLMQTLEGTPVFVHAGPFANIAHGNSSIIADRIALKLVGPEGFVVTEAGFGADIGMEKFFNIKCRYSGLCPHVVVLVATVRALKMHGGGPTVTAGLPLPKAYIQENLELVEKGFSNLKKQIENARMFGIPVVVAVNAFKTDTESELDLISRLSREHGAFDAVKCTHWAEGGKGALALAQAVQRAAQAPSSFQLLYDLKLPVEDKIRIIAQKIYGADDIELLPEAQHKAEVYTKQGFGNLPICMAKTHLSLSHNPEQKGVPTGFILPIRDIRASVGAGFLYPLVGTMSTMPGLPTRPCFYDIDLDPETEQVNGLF
inactive: [1] -0.074 | volasertib -0.002 | [2] 0.035 | epoxomicin 0.067 | [3] -0.011 | [4] -0.159 | [5] 0.051 | rosiglitazone 0.024 | [6] -0.057 | [7] 0.004 | saracatinib 0.004 | sotrastaurin 0.018 | alvocidib -0.055 | Tubastatin A -0.009 | [8] 0.003 | defactinib -0.046 | rucaparib -0.032 | [9] 0.058 | encorafenib 0.04 | [10] -0.036
